{
  "source": "PubChem BioAssay AID1220",
  "about": "(Sanford-Burnham Center for Chemical Genomics, 2008)",
  "note": "The whole screen tested about 190,000 compounds, of which about 1,300 (0.68%) were called active. The sample holds actives, similar compounds and a random draw of the others, so the mix is not that of the screen. Unmarked numbers belong to inactive results. Cut-off read from the data, not from the text of the source: active = inhibition above about 50%; inactive = the rest.",
  "data": [
    {"molecular_target": "Mannose-6-phosphate isomerase (Homo sapiens) (UniProt P34949)", "sequence (P34949 whole entry, looked up)": "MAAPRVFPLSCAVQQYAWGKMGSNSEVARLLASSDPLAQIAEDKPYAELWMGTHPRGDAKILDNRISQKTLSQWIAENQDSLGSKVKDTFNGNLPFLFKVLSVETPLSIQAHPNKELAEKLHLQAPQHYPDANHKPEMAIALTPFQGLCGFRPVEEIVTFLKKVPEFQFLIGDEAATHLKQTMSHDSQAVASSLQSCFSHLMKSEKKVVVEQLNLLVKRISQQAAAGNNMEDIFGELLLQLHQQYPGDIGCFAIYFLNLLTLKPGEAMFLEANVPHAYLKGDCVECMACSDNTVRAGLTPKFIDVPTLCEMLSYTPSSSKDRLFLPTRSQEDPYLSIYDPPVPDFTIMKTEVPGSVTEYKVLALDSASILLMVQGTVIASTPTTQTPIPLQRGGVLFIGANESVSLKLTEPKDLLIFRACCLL", "assay": "human PMI inhibitors, high substrate, primary screen, biochemical, fluorescence intensity, high mannose 6-phosphate (AID 1220)", "details": "recombinant PMI enzyme, coupled fluorescence intensity; at 20 µM; stronger effect = higher value", "values": [
      {"smiles": "Cc1nc2nc(SCC(=O)N3CCOCC3)nn2c(C)c1Cc1c(F)cccc1Cl", "inhibition": "18.6%"},
      {"smiles": "CCOc1cc(CNCc2ccccn2)cc(Cl)c1OC", "inhibition": "-0.7%"},
      {"smiles": "O=C1OC(Nc2ncccn2)c2ccccc21", "note": "(configuration not stated)", "inhibition": "5.1%"},
      {"smiles": "Cc1ccc(Oc2nc(-c3cccnc3)nc3ccccc23)c([N+](=O)[O-])n1", "inhibition": "8.5%"},
      {"smiles": "CCCOC(=O)c1ccc(Oc2c(-c3ccc(O)cc3O)n[nH]c2C)cc1", "inhibition": "5.2%"},
      {"smiles": "Cc1nn(Cc2ccccc2)c(C)c1NC(=O)CCCn1nc(C)c([N+](=O)[O-])c1C", "inhibition": "-2.1%"},
      {"smiles": "CCNc1ccc2noc3c2c1C(=O)c1ccccc1-3", "inhibition": "46%"},
      {"smiles": "Cc1c(NC(=S)NC(NC(=O)C(C)C)C(Cl)(Cl)Cl)c(=O)n(-c2ccccc2)n1C", "note": "(configuration not stated)", "inhibition": "1.4%"},
      {"smiles": "COC(=O)COC(=O)c1ccc(Oc2nc(OC)nc(N(C)C)n2)cc1", "inhibition": "8.1%"},
      {"smiles": "CCOC(=O)CSc1nc(C)c2cc(C)c(C)cc2n1", "inhibition": "1.6%"},
      {"smiles": "Cc1ccc(-n2c(=S)[nH]c3sc4c(c3c2=O)CCc2ccccc2-4)cc1", "inhibition": "24.1%"},
      {"smiles": "CC(=O)c1c(C)[nH]c(C(=O)N2CCc3ccccc3C2)c1C", "inhibition": "12.7%"},
      {"smiles": "Cc1nn(-c2ccccn2)c2c1C(=O)C(Br)CC2", "note": "(configuration not stated)", "inhibition": "72.9% (active)"},
      {"smiles": "CC(C)CC(=O)Nc1ccc2nn(-c3ccccc3)nc2c1", "inhibition": "26.4%"},
      {"smiles": "O=C(Nc1ccc2c(c1)OCCO2)Nc1ccc2c(c1)OCO2", "inhibition": "13%"},
      {"smiles": "COc1ccc(CCC(=O)NNC(=S)NCc2ccc(F)cc2)cc1", "inhibition": "1.2%"},
      {"smiles": "COc1ccc(C(CC(=O)c2ccccc2)CC(=O)c2ccccc2)cc1OC", "inhibition": "4%"},
      {"smiles": "Cc1[nH][nH]c(=O)c1C(c1c(C)[nH][nH]c1=O)c1cn(Cc2ccccc2Cl)c2ccccc12", "inhibition": "50.3% (active)"},
      {"smiles": "CCOC(=O)c1nn(-c2ccc(F)cc2)c(C)c1C(C)=O", "inhibition": "-0.1%"},
      {"smiles": "CCOc1ccc(NC(=O)CSc2nc3c(c(=O)n2C)SC(C)C3)cc1", "note": "(configuration not stated)", "inhibition": "4.9%"},
      {"smiles": "CCn1cnc2cc(NCc3nc4ccccc4n3Cc3ccccc3)ccc21", "inhibition": "50.6% (active)"},
      {"smiles": "Cc1sc2nc(C(C)Nc3ccccc3N3CCOCC3)[nH]c(=O)c2c1C", "note": "(configuration not stated)", "inhibition": "26.7%"},
      {"smiles": "Nc1cc(OCC(F)(F)F)cc(OCC(F)(F)F)c1", "inhibition": "56.9% (active)"},
      {"smiles": "O=C(Nc1ccc(N2CCOCC2)cc1)c1ccccc1SCC(=O)N1CCCC1", "inhibition": "4.1%"},
      {"smiles": "O=C(c1cc(-c2ccco2)on1)N1CCOCC1", "inhibition": "26.3%"},
      {"smiles": "Clc1ncc(CSc2ccccc2)s1", "inhibition": "-2.5%"},
      {"smiles": "O=C(CN1CC(=O)Oc2ccccc21)OCC(=O)c1ccccc1", "inhibition": "11.2%"},
      {"smiles": "CC1CC(N(C(=O)c2ccco2)c2ccccc2)c2ccccc2N1", "note": "(configuration not stated)", "inhibition": "17.9%"},
      {"smiles": "CC(C)CN(C(=O)CSc1nnc(-c2ccco2)o1)c1c(N)n(Cc2ccccc2)c(=O)[nH]c1=O", "inhibition": "-2.6%"},
      {"smiles": "COc1ccc(C2C(C(C)=O)=C(O)C(=O)N2CCCn2ccnc2)cc1", "note": "(configuration not stated)", "inhibition": "-4%"},
      {"smiles": "c1csc(C2Nc3cccc4cccc(c34)N2)c1", "inhibition": "11.7%"},
      {"smiles": "O=[N+]([O-])c1ccc(N=Cc2ccc(Br)c([N+](=O)[O-])c2)cc1", "inhibition": "7.8%"},
      {"smiles": "C=CCn1c(SCC(=O)Nc2ccccc2)nnc1-c1cccc(S(=O)(=O)N2CCOCC2)c1", "inhibition": "3.2%"},
      {"smiles": "Cc1nn(-c2ccccc2)c2c1C1(C(=O)N(C(C)C)c3ccccc31)C(C#N)=C(N)O2", "note": "(configuration not stated)", "inhibition": "24.1%"},
      {"smiles": "Cc1onc(-c2ccccc2)c1C(=O)Oc1cccnc1", "inhibition": "-0.5%"},
      {"smiles": "Cc1cc(C(F)(F)F)nn1C(=O)c1cccnc1Cl", "inhibition": "6.5%"},
      {"smiles": "Cn1ccc2c([N+](=O)[O-])cccc2c1=O", "inhibition": "23.6%"},
      {"smiles": "COc1ccc(Oc2coc3cc(OC(=O)/C=C/c4ccccc4)ccc3c2=O)cc1", "inhibition": "6.5%"},
      {"smiles": "COc1cc(C(=O)NCC(C)C)cc(OC)c1OC", "inhibition": "-10.5%"},
      {"smiles": "CSc1ccccc1NC(=O)C(=O)c1c[nH]c2ccccc12", "inhibition": "-2.7%"},
      {"smiles": "COc1cccc(C2NC(=O)c3ccccc3O2)c1OCc1ccccc1F", "note": "(configuration not stated)", "inhibition": "19%"},
      {"smiles": "Nc1nc(NCc2ccco2)nn1-c1ccccc1", "inhibition": "2%"},
      {"smiles": "COc1cccc(CNCc2cccnc2)c1OCc1ccccc1", "inhibition": "-2%"},
      {"smiles": "Cn1c2c(c(=O)n(C)c1=O)[C@@]1(C(=O)Nc3ccccc31)C(C#N)=C(N)O2", "inhibition": "54.6% (active)"},
      {"smiles": "CC(Nc1ccccc1)C(=O)Nc1ccc(F)cc1", "note": "(configuration not stated)", "inhibition": "-11.4%"},
      {"smiles": "CCOc1cc(/C=C2\\N=C(SC)SC2=O)cc([N+](=O)[O-])c1OC(C)=O", "inhibition": "35.6%"},
      {"smiles": "CCCCCn1c(N)c(C#N)c2nc3ccccc3nc21", "inhibition": "42.7%"},
      {"smiles": "O=C(c1ccc(Br)o1)N1CCN=C1SCc1cccnc1", "inhibition": "2.2%"},
      {"smiles": "CCc1ccc2c(c1)CCCN2C(=O)c1ccccc1C(=O)O", "inhibition": "-10%"},
      {"smiles": "CN(C)C(=O)C[n+]1cccc(/C=N/O)c1", "inhibition": "-5.5%"},
      {"smiles": "COc1ccccc1NC(=O)c1ccc(-c2ccccc2[N+](=O)[O-])o1", "inhibition": "52.9% (active)"},
      {"smiles": "O=c1c2[nH]c3ccccc3c2ncn1Cc1ccccn1", "inhibition": "1.8%"},
      {"smiles": "O=C1C(=C(O)c2ccccc2)C(=O)c2ccccc21", "inhibition": "-47.9%"},
      {"smiles": "Fc1ccc(CNC(=S)Nc2ccc(OC(F)F)cc2)cc1", "inhibition": "5.2%"},
      {"smiles": "COc1ccc(OC)c(C2CC(=O)N3CN(c4ccccc4F)CSC3=C2C#N)c1", "note": "(configuration not stated)", "inhibition": "17.1%"},
      {"smiles": "O=S(=O)(Nc1cc(Sc2cccc3cccnc23)c(O)c2ccccc12)c1ccc(F)cc1", "inhibition": "51.1% (active)"},
      {"smiles": "COc1ccc(C(=O)/C=C2\\NCC3c4ccccc4CCN3C2=O)cc1", "note": "(configuration not stated)", "inhibition": "-140%"},
      {"smiles": "CC(NC(=O)COC(=O)CC(c1ccccc1)c1ccccc1)c1ccccc1", "note": "(configuration not stated)", "inhibition": "7.9%"},
      {"smiles": "Cc1ccc(S(=O)(=O)/N=C2\\C(=O)c3ccccc3C([O-])=C2n2cc[n+](CCC(C)C)c2)cc1", "inhibition": "50.4% (active)"},
      {"smiles": "CCCC(=O)Nc1cc(OC)c(NC(=O)NC2CCCCC2)cc1OC", "inhibition": "51.8% (active)"},
      {"smiles": "Oc1ccc(NCc2cccc(OCc3ccccc3)c2)cc1", "inhibition": "58.9% (active)"},
      {"smiles": "Clc1nssc1=Nc1ccccc1", "inhibition": "36.5%"}
    ]}
  ]
}
